From PubChem BioAssay
Results filed as inconclusive are left out. The source made the active and inactive calls.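 How the source made its calls, unless noted: active means inhibition above 54%, about 3 SD of non-fluorescent compounds; inactive means the rest.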 Peptide text beside a SMILES is read from it. * marks the point of attachment. Boc = CC(C)(C)OC(=O)*

How the values were obtained:
[1] = yeast TOR pathway RPL19A-GFP modulators, primary screen, cell-based, S. cerevisiae, multiplex flow cytometry (AID 1862; in the data active means percent of DMSO control GFP below about 86%;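 further: lower values mimic rapamycin by blocking the RPL19A rise seen in DMSO cells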); conditions: S. cerevisiae RPL19A-GFP strain, flow cytometry fluorescence, 3 h; at 10 µM; stronger effect = lower value
[2] = modulators of MEP2-GFP levels in yeast, primary screen, S. cerevisiae, multiplex flow cytometry (AID 1867;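 active means GFP response, as percent of the DMSO control, above the screen-wide mean plus 3 SD, about 139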;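 further: median GFP channel fluorescence of barcode-gated MEP2-GFP cells measured by flow cytometry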); conditions: S. cerevisiae MEP2-GFP strain, 3 h, at 10 µM, stronger effect = higher value, 100% means same as DMSO wells
[3] = modulators of CIT2-GFP expression in yeast, primary screen, S. cerevisiae, GFP fusion, multiplex flow cytometry (AID 1870;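 active means percent response above a set limit, the screen-wide mean plus 3 SD, cut at about 130% in these data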;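 further: barcoded CIT2-GFP strain pooled with four other GFP strains with rapamycin as positive control; median GFP fluorescence per well over plate mean of DMSO wells so 100% = DMSO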); conditions: 3 h, at 10 µM, stronger effect = higher value
[4] = modulators of LAP4-GFP expression in yeast, primary screen, S. cerevisiae, multiplex flow cytometry (AID 1873;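 active means GFP signal, as percent of the solvent control, above the screen mean plus 3 SD, about 149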); conditions: 3 h, at 10 µM, stronger effect = higher value
[5] = modulators of AGP1-GFP expression in yeast TOR pathway, primary screen, cell-based, multiplex flow cytometry, S. cerevisiae (AID 1887;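 active means GFP signal above the screen-wide mean plus 3 SD, that is over about 124.5% of the solvent control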;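 further: AGP1-GFP fusion strain of S. cerevisiae within a five-strain barcoded multiplex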); conditions: 3 h, at 10 µM, stronger effect = higher value
[6] = inhibitors of CD8+ T cell-vesicle binding, pilot screen, LFA-1/ICAM-1 modulator project, MLPCN validation set, flow cytometry (AID 2523;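 active means response below a set limit, under 55% cells CD8-positive and vesicle-bound, and CD8 cells' 90th-percentile brightness under 279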;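 on vesicle binding response: mean PE anti-B7-1 fluorescence of CD8+ cells relative to row control; 100% = QL9-loaded vesicles with DMSO vehicle in the same plate row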); conditions: 2C mouse CD8+ T cells, at 7 µM, stronger effect = lower value; double positive events: measured here: CD8+/vesicle+ event percentage
[7] = molecular target: Integrin beta-1 (Homo sapiens) + Integrin alpha-4 (Homo sapiens) (UniProt P13612+P05556); assay: inhibition of HUTS-21 binding to VLA-4, pilot screen, VLA-4 allosteric modulator project, U937 cells, HUTS-21 mAb, flow cytometry, validation set (AID 2674;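 active means inhibition above 50%, about 3 SD of the validation set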;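 further: antibody binding induced by the VLA-4 ligand LDV present at three times its Kd; 0% = LDV ligand with antibody and no compound and 100% = antibody without LDV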); conditions: HUTS-21 LIBS mAb binding, at 6.7 µM, stronger effect = higher value, binding induced by LDV ligand
[8] = superoxide lowering in aged yeast cells, pilot screen, validation compound set (AID 2706;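 active means superoxide response below 65% of plate, a cut near 3 SD across the whole screen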;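 further: yeast exposed to compound for one week at 30 degrees C before staining; 100% = mean of all compound wells on the same plate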); conditions: S. cerevisiae aging, superoxide DHE fluorescence; at 10 µM, stronger effect = lower value
[9] = molecular target: Beta-adrenergic receptor kinase 1 (Homo sapiens) (UniProt P25098); assay: GRK2 binders displacing RNA aptamer, biochemical, validation, human GRK2, bead flow cytometry (AID 488806;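 active means aptamer binding inhibition above 30%, about 3 SD of noise from non-fluorescent compounds; inactive means inhibition at or below 30%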); conditions: bead-bound GRK2, FAM-aptamer displacement, at 10 µM, stronger effect = higher value
[10] = molecular target: AP-2 complex subunit beta (Homo sapiens) (UniProt P63010); assay: inhibitors of arrestin peptide binding to AP2, pilot screen, biochemical, validation set, GST-AP2 beads, flow cytometry (AID 504541); conditions: FITC arrestin peptide, at 10 µM, stronger effect = higher value, AP2 beta2 appendage fragment, R879A mutant;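 further: AP2 carries R879A mutation and is captured from E. coli lysate; bead-bound FITC arrestin peptide fluorescence measuring arrestin peptide binding to AP2; 0% = DMSO wells and 100% = excess unlabeled arrestin peptide control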
[11] = yeast V-ATPase proton transport modulators, S. cerevisiae, pHLuorin, HTS validation (AID 504600; in the data active means response above about 15%;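 further: plate controls were DMSO for no effect and reference compound for full effect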); conditions: S. cerevisiae pHLuorin cytosolic pH, at 10 µM, stronger effect = higher value
[12] = system: anti-desmoglein-3 scFv antibody binding to human DSG3; assay: inhibitors of anti-DSG3 scFv binding to DSG3, pilot screen, biochemical, validation compound set, bead-based, flow cytometry (AID 588368;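 active means binding below the plate cutoff, the plate median minus 3 SD, with a reading above zero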;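 further: signal is the median channel fluorescence of bead-bound GFP antibody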); conditions: Protein G beads, DSG3-Fc, scFv-GFP binding, at 10 µM, stronger effect = lower value
[13] = inhibitors of fungal efflux pumps CDR1, CDR2, MDR1, pilot screen, validation compound set, multiplex, phenotypic (AID 588506;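 active means efflux inhibition above 0.42, the validation set average plus 4 SD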;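 further: Nile Red retained in cells so higher fluorescence means more efflux inhibition; 0 = negative control wells and 1 = enniatin B 25 µM full block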); conditions: S. cerevisiae pump-expressing triplex, Nile Red efflux flow cytometry; at 10 µM; stronger effect = higher value; the pumps come from Candida albicans
[14] = molecular target: ATP-binding cassette sub-family B member 6 (Homo sapiens) (UniProt Q9NP58); assay: ABCB6 transporter inhibitors, pilot screen, K562-ABCB6 cells, flow cytometry, validation set (AID 588550;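 active means inhibition above the screen-wide mean plus 3 SD, about 51%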;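 further: 0% = DMSO wells and 100% = benzethonium chloride 70 µM positive control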); conditions: K562-ABCB6 porphyrin accumulation, 1 h, at 10 µM, stronger effect = higher value
[15] = promoters of myeloid differentiation in arrested cells, primary screen, cell-based, GFP/MAC1 double positive, flow cytometry, validation set (AID 588685;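 active means differentiation response of at least 50%, scaled between solvent and reference control, from cells with both markers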;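 further: compound exposure lasts four days before antibody staining and flow analysis; 0% = DMSO wells and 100% = 5 µM fulvestrant positive control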); conditions: ER-HoxA9 marrow cells, stronger effect = higher value, normalized: vehicle 0, fulvestrant 100

Chain of Beta-adrenergic receptor kinase 1 (Homo sapiens) (P25098 whole entry, looked up, the tested form may be a part): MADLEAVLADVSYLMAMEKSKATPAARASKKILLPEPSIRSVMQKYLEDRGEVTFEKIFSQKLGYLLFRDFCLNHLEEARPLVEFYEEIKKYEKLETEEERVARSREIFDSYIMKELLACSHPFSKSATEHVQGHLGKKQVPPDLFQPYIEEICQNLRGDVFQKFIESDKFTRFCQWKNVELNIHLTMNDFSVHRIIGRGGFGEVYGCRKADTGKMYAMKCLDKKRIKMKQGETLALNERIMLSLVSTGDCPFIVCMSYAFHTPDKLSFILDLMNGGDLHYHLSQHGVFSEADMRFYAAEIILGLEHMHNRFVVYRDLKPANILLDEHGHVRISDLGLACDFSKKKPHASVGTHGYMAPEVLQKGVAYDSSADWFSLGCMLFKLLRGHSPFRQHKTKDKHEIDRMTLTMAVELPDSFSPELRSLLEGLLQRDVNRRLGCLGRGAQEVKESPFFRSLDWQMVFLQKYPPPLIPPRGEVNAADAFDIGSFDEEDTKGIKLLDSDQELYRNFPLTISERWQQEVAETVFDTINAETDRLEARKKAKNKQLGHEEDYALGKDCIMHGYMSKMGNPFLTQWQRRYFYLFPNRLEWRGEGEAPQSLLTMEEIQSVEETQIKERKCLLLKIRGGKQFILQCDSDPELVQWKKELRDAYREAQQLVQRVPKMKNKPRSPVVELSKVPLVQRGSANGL
Chain of ATP-binding cassette sub-family B member 6 (Homo sapiens) (Q9NP58 whole entry, looked up): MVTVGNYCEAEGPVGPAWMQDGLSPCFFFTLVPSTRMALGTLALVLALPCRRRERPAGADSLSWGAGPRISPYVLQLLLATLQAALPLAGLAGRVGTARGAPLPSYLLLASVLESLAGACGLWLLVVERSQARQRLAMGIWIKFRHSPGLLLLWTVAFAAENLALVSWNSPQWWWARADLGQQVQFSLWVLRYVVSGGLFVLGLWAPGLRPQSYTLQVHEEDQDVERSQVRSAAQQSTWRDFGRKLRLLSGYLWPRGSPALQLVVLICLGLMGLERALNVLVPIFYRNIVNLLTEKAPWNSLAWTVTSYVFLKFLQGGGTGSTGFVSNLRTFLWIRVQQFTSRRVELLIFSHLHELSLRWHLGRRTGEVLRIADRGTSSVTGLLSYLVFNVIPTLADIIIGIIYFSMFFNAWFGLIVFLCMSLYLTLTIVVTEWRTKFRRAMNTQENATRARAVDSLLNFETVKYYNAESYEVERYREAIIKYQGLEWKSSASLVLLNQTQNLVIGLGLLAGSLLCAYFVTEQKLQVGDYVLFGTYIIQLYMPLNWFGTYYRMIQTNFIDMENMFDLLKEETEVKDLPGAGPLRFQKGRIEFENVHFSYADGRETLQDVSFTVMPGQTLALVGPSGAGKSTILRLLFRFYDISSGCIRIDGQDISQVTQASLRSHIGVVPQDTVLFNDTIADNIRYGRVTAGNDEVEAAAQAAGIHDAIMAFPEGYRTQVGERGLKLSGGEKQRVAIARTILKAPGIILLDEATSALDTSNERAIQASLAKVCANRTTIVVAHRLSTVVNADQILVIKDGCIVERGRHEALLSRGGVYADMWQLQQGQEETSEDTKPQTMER
Chain of AP-2 complex subunit beta (Homo sapiens) (P63010 whole entry, looked up, the tested form may be a part, one chain of several): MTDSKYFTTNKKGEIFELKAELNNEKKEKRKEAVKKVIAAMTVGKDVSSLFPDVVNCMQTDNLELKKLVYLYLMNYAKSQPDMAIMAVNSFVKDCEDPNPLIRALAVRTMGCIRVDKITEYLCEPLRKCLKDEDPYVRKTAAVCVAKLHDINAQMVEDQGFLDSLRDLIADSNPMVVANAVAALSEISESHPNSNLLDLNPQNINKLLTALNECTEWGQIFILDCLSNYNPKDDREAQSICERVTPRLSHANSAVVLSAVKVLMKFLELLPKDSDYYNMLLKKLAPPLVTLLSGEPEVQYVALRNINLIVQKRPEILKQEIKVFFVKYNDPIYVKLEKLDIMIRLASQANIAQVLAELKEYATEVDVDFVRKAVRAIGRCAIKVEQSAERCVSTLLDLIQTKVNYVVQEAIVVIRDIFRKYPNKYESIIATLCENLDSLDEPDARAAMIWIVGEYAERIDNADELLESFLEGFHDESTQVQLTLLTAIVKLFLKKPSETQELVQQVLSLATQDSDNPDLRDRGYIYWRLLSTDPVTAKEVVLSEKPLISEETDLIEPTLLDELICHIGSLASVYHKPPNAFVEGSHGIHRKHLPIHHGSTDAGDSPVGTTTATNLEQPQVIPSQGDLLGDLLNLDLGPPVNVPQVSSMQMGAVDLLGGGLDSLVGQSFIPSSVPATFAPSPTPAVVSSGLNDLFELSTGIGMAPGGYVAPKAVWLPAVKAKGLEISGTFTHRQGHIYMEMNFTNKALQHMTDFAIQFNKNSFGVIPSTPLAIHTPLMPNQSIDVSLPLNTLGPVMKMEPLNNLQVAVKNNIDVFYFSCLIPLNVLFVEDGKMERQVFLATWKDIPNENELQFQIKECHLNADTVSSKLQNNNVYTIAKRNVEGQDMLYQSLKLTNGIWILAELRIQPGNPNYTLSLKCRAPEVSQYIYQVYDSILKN
Chain of Integrin beta-1 (Homo sapiens) + Integrin alpha-4 (Homo sapiens) (P05556 whole entry, looked up): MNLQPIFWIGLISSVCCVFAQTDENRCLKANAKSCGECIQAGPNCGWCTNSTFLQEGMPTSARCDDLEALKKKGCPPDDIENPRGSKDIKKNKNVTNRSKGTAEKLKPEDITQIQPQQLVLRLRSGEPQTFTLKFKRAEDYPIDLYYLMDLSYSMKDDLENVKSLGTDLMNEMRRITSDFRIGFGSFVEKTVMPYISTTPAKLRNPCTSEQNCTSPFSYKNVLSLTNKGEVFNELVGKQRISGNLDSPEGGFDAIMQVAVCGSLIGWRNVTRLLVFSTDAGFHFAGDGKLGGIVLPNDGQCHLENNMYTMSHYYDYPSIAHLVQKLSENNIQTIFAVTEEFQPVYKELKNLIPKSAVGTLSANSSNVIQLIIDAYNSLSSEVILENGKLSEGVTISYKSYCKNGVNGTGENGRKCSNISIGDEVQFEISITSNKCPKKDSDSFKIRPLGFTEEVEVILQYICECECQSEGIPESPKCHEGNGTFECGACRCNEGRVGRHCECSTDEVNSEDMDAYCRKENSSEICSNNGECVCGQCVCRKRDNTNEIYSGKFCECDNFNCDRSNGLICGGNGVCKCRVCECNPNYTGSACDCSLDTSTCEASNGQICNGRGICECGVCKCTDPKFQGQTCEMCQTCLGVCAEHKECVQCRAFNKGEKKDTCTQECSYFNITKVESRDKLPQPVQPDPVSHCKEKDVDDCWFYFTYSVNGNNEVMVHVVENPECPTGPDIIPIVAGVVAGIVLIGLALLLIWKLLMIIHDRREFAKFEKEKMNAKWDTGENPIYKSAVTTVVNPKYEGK
Chain of Integrin beta-1 (Homo sapiens) + Integrin alpha-4 (Homo sapiens) (P13612 whole entry, looked up): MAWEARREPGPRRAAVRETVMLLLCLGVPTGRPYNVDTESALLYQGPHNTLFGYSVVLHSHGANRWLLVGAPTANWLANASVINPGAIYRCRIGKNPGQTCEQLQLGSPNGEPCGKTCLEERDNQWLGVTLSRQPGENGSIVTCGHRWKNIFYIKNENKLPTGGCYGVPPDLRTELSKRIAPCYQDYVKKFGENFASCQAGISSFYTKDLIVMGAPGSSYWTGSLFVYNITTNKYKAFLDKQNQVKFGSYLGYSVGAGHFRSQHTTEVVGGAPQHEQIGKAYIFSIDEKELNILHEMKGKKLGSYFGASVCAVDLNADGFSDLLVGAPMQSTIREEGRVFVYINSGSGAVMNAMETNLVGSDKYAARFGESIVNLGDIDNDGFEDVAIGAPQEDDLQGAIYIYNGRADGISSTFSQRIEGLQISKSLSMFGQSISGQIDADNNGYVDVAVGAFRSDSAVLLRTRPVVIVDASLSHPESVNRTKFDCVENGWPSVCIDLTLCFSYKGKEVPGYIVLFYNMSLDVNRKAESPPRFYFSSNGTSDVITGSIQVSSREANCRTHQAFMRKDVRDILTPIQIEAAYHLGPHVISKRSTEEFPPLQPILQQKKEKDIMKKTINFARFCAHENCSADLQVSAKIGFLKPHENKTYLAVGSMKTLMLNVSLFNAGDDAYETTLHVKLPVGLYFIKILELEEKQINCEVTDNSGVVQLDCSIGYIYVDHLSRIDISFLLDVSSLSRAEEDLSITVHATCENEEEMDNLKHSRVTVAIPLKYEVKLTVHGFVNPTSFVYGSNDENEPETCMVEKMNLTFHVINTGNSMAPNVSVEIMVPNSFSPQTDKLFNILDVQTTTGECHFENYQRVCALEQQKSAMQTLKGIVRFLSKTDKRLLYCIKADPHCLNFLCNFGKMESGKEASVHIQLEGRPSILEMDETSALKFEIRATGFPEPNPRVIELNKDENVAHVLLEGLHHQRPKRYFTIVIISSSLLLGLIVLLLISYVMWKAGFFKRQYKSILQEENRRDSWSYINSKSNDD

CC[N+](C)(CC)CCOC(=O)C(O)(c1ccccc1)C1CCCCC1 (stereo not given)
inactive: percent of DMSO control GFP [1] 101% | GFP response vs DMSO [2] 103% | percent response of DMSO control [3] 105% | GFP response vs DMSO [4] 105% | GFP response, % of DMSO [5] 103% | vesicle binding response [6] 175% | inhibition [7] -32.9% | superoxide response (% of plate) [8] 102% | aptamer binding inhibition [9] -3% | inhibition [10] -1.88% | response [11] 6.06% | binding (% of control) [12] 98.5% | efflux inhibition (fraction of control) [13] -0.01 | inhibition [14] -1% | differentiation response [15] 0%
57.8%: double positive events [6]

COc1cc2c(cc1OC)C(c1cc3ccccc3oc1=O)=NC(C)(C)C2
46.8%: double positive events [6]
inactive: percent of DMSO control GFP [1] 101% | GFP response vs DMSO [2] 103% | percent response of DMSO control [3] 107% | GFP response vs DMSO [4] 96.4% | GFP response, % of DMSO [5] 100% | vesicle binding response [6] 137% | inhibition [7] 10.9% | superoxide response (% of plate) [8] 117% | aptamer binding inhibition [9] 3% | inhibition [10] -0.33% | response [11] 2.07% | binding (% of control) [12] 98.7% | efflux inhibition (fraction of control) [13] 0.1 | inhibition [14] 10% | differentiation response [15] -13.1%

CN1CCCC(OC(=O)c2ccc3c(c2)OCCO3)C1 (stereo not given)
58.8%: double positive events [6]
inactive: percent of DMSO control GFP [1] 101% | GFP response vs DMSO [2] 106% | percent response of DMSO control [3] 108% | GFP response vs DMSO [4] 82.3% | GFP response, % of DMSO [5] 96.3% | vesicle binding response [6] 175% | inhibition [7] -8.64% | superoxide response (% of plate) [8] 100% | aptamer binding inhibition [9] 0% | inhibition [10] 2.71% | response [11] -2.88% | binding (% of control) [12] 96% | efflux inhibition (fraction of control) [13] 0.41 | inhibition [14] 8% | differentiation response [15] 1.41%

Cc1nc(C(=O)Nc2ccccc2Cl)cc2c1[nH]c1ccccc12
53.9%: double positive events [6]
inactive: percent of DMSO control GFP [1] 99.6% | GFP response vs DMSO [2] 108% | percent response of DMSO control [3] 106% | GFP response vs DMSO [4] 100% | GFP response, % of DMSO [5] 98.2% | vesicle binding response [6] 172% | inhibition [7] -1.17% | superoxide response (% of plate) [8] 111% | aptamer binding inhibition [9] 1% | inhibition [10] -0.33% | response [11] 2.14% | binding (% of control) [12] 95.4% | efflux inhibition (fraction of control) [13] 0.14 | inhibition [14] 11% | differentiation response [15] -9.89%

Cc1ccc(-n2ncc3c(Nc4cccc(C(=O)O)c4)ncnc32)cc1
inactive: percent of DMSO control GFP [1] 100% | GFP response vs DMSO [2] 102% | percent response of DMSO control [3] 93% | GFP response vs DMSO [4] 105% | GFP response, % of DMSO [5] 93.9% | vesicle binding response [6] 217% | inhibition [7] -5.84% | superoxide response (% of plate) [8] 105% | aptamer binding inhibition [9] -2% | inhibition [10] -0.33% | response [11] -4.83% | binding (% of control) [12] 101% | efflux inhibition (fraction of control) [13] 0.1 | inhibition [14] 5%
66.3%: double positive events [6]
active: differentiation response [15] 74.1%

Cc1cc(-c2nn(-c3ccccc3F)cc2CN2CCC(O)CC2)c(C)s1
47.2%: double positive events [6]
inactive: percent of DMSO control GFP [1] 102% | GFP response vs DMSO [2] 98.9% | percent response of DMSO control [3] 104% | GFP response vs DMSO [4] 93.3% | GFP response, % of DMSO [5] 95.5% | vesicle binding response [6] 132% | inhibition [7] -7.7% | superoxide response (% of plate) [8] 93.1% | aptamer binding inhibition [9] 4% | inhibition [10] -9.39% | response [11] 0.7% | binding (% of control) [12] 98.3% | efflux inhibition (fraction of control) [13] -0.35 | inhibition [14] 10% | differentiation response [15] -30.9%

CC(O)Cn1cnc2c1c(=O)n(C)c(=O)n2C (stereo not given)
inactive: percent of DMSO control GFP [1] 95.1% | GFP response vs DMSO [2] 93.8% | percent response of DMSO control [3] 111% | GFP response vs DMSO [4] 94.3% | GFP response, % of DMSO [5] 98.7% | vesicle binding response [6] 150% | inhibition [7] 4.42% | superoxide response (% of plate) [8] 105% | aptamer binding inhibition [9] 0% | inhibition [10] -14.4% | response [11] 0.41% | binding (% of control) [12] 101% | efflux inhibition (fraction of control) [13] -0.24 | inhibition [14] 4% | differentiation response [15] -14.7%
50%: double positive events [6]

O=C1OCCN1/N=C/c1ccc([N+](=O)[O-])o1
48.6%: double positive events [6]
inactive: percent of DMSO control GFP [1] 103% | GFP response vs DMSO [2] 103% | percent response of DMSO control [3] 109% | GFP response vs DMSO [4] 111% | GFP response, % of DMSO [5] 102% | vesicle binding response [6] 157% | inhibition [7] 3.49% | superoxide response (% of plate) [8] 124% | aptamer binding inhibition [9] -2% | inhibition [10] 3.09% | response [11] 8.6% | binding (% of control) [12] 104% | efflux inhibition (fraction of control) [13] 0.06 | inhibition [14] 4% | differentiation response [15] -16.4%

CC(C)(C)OC(=O)N1CCCC1C(=O)NC(Cc1ccccc1)C(=O)O (stereo not drawn) (Boc-Pro-Phe-OH; configuration not given here)
inactive: percent of DMSO control GFP [1] 101% | GFP response vs DMSO [2] 98.9% | percent response of DMSO control [3] 104% | GFP response vs DMSO [4] 104% | GFP response, % of DMSO [5] 102% | vesicle binding response [6] 186% | inhibition [7] 13.8% | superoxide response (% of plate) [8] 92.5% | aptamer binding inhibition [9] -1% | inhibition [10] 9.73% | response [11] 4.48% | binding (% of control) [12] 101% | efflux inhibition (fraction of control) [13] 0.22 | inhibition [14] 10% | differentiation response [15] 7.87%
61.4%: double positive events [6]

CCN(CC)CCNc1ccc(CO)c2sc3ccccc3c(=O)c12
47.8%: double positive events [6]
inactive: percent of DMSO control GFP [1] 104% | GFP response vs DMSO [2] 109% | percent response of DMSO control [3] 112% | GFP response vs DMSO [4] 112% | GFP response, % of DMSO [5] 103% | vesicle binding response [6] 231% | inhibition [7] 21.2% | superoxide response (% of plate) [8] 109% | aptamer binding inhibition [9] -5% | inhibition [10] -0.76% | response [11] 2.76% | binding (% of control) [12] 120% | efflux inhibition (fraction of control) [13] -0.39 | inhibition [14] 8% | differentiation response [15] -8.27%
